The source made the active and inactive calls. How the source made its calls: active means hit-call score of the fitted dose curve at least 0.9, where 1 is the maximum; inactive means score below 0.9.
Read-out: sulfotransferase 2A1 (SULT2A1), SULT2A1 (gene 6822)
Experiment: LTEA_HepaRG_SULT2A1: Life Technologies and Expression Analysis (LTEA) Assay for sulfotransferase 2A1 (SULT2A1) using HepaRG (AID 2283531)
Details: mRNA level, 48 h; actives raise or lower the signal
Procedure, shortened: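 HepaRG, 48 h chemical exposure, 8-pt half-log curve from 100 uM in 0.5% DMSO, duplicates. Readout: TaqMan qRT-PCR of SULT2A1 mRNA, housekeeping-normalized. Bidirectional fit vs DMSO baseline.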

Compound | outcome | AC50
c1cc2ccc3cccc4ccc(c1)c2c34 | inactive | 
CCSC(=O)N(CC)C1CCCCC1 | inactive | 
CC(C)(c1ccccc1)c1ccc(O)cc1 | inactive | 
CCOP(=S)(OCC)SCSC(C)(C)C |  | 10.4 µM (active)
CCOC(=O)C(O)(c1ccc(Cl)cc1)c1ccc(Cl)cc1 | inactive | 
Nc1ccc(-c2ccc(N)cc2)cc1 | inactive | 
COS(=O)(=O)OC | inactive | 
CCCCCCCCCC[N+](C)(C)CCCCCCCCCC |  | 80.9 µM (active)
O=C(O)C(F)(F)C(F)(F)C(F)(F)C(F)(F)C(F)(F)C(F)(F)C(F)(F)C(F)(F)C(F)(F)F |  | 35.7 µM (active)
Cc1cccc(C)c1N | inactive | 
CCCCCCCCCc1ccc(O)cc1 | inactive | 
O=NN(c1ccccc1)c1ccccc1 | inactive | 
CCCCCCCCOC(=O)c1ccccc1C(=O)OCCCCCCCC | inactive | 
Oc1ccc(C(c2ccc(O)cc2)(C(F)(F)F)C(F)(F)F)cc1 |  | 88.4 µM (active)
O=C(O)C(F)(F)C(F)(F)C(F)(F)C(F)(F)C(F)(F)F | inactive | 
NS(=O)(=O)C(F)(F)C(F)(F)C(F)(F)C(F)(F)C(F)(F)C(F)(F)C(F)(F)C(F)(F)F |  | 13.1 µM (active)
O=S(=O)(O)C(F)(F)C(F)(F)C(F)(F)C(F)(F)F | inactive | 
CC1=C2C[C@H]3[C@@H](CC=C4C[C@@H](O)CC[C@@]43C)[C@@H]2CC[C@]12O[C@@H]1C[C@H](C)CN[C@H]1[C@H]2C | inactive | 
CCC(C)(c1ccc(O)cc1)c1ccc(O)cc1 | inactive | 
CN(C)c1nc(=O)n(C2CCCCC2)c(=O)n1C | inactive | 

Reference: PubChem BioAssay (EPA / NIEHS)
